Data as given in PubChem BioAssay AID743311 (Broad Institute, 2014).
Potency and affinity values are given separately. Activity calls are given as the source filed them. How the calls were made is not given here.

Assay: HepG2 cell cytotoxicity, dose response, cytotoxicity control, plate reader, dry powder, set 6 (AID 743311)
Conditions: series mostly up to 26 µM; activity change, negative = cytotoxicity: at the top concentration

SMILES	activity change, negative = cytotoxicity	outcome
CS(=O)(=O)c1ccc(OCCn2cnc3ccccc32)cc1	22.4% (inactive)	
CC(C)c1ccccc1NCCn1c(=S)[nH]c2ccccc21	-15.4% (inactive)	
Cc1cccc(OCCn2cnc3ccccc32)c1	19.8% (inactive)	
CSc1nc2ccccc2n1CCOc1ccc(C)cc1	20% (inactive)	
CC(C)(C)c1ccc(OCCn2c(CO)nc3ccccc32)cc1	-2.48% (inactive)	
CSc1nc2ccccc2n1CCOc1ccccc1	-20.3% (inactive)	
Cc1ccc(OCCn2cnc3ccccc32)c(C(C)C)c1	-8.61% (inactive)	
Cc1ccc(C(C)C)c(OCCn2c(=S)[nH]c3ccccc32)c1	9.57% (inactive)	
COc1ccccc1OCCn1c(=S)[nH]c2ccccc21	10.4% (inactive)	
CC(C)(C)c1ccc(OCCn2cnc3ccccc32)cc1	4.09% (inactive)	
Fc1ccc(OCCn2c(=S)[nH]c3ccccc32)cc1	7.82% (inactive)	
CSc1nc2ccccc2n1CCOc1cc(C)ccc1C(C)C	4.69% (inactive)	
Cc1cccc(OCCn2c(=S)[nH]c3ccc(C(F)(F)F)cc32)c1	0.759% (inactive)	
OCc1nc2ccccc2n1CCOc1ccccc1	6.61% (inactive)	
COc1ccccc1OCCn1c(SC)nc2ccccc21	5.77% (inactive)	
Fc1cccc2c1[nH]c(=S)n2CCOc1ccccc1	0.48% (inactive)	
Cc1ccc(OCCn2cnc3ccccc32)c(C)c1	0.724% (inactive)	
CCc1nc2ccccc2n1CCOc1ccccc1	28.5% (inactive)	
Fc1ccc2c(c1)[nH]c(=S)n2CCOc1ccccc1		inactive
Cc1ccc(OCCn2cnc3cc(C)c(C)cc32)cc1	31.3% (inactive)	
